# Data from PubChem BioAssay AID2110 (National Center for Advancing Translational Sciences (NCATS), 2009).
# Where “and” joins values, the source holds several entries; their conditions need not be identical. Equal values may be shown once. Inconclusive results are not listed. Unmarked numbers belong to inactive results. Calls of active or inactive are those of the source. Calls come from the whole dose curve; as a rule, active = well fitted curve in either direction with a large enough effect; inconclusive = small, poorly fitted or top-dose-only effect; inactive = no such curve, though single readings can be large or run the other way.
# Biological target: Lysosomal alpha-glucosidase (Homo sapiens) (UniProt P10253)
# Experiment: Confirmation of Inhibitors and Activators of Purified Human alpha-Glucosidase Using an Alternate Red Fluorescent Susbtrate
# Conditions: purified enzyme, red fluorogenic substrate; series mostly up to 63.4 µM; activity change, negative = inhibition: at the top concentration
# Source text: NIH Chemical Genomics Center [NCGC]
# NIH Molecular Libraries Probe Production centers Network [MLPCN]
# Assay Submitter (PI): Wei Zheng
# Alpha-glucosidase is responsible for hydrolysis of terminal, non-reducing 1,4-linked alpha-D-glucose residues with release of alpha-D-glucose. It is a lysosomal hydrolase that is required for the degradation of a small percentage (1-3%) of cellular glycogen in human. Deficiency of this enzyme results in glycogen-storage disease type II (GSDII), also referred to as Pompe disease, an autosomal recessive disorder. Structurally normal glycogen is accumulated in lysosomes and cytoplasm in affected patients, primarily in muscle tissues. Excessive glycogen storage within lysosomes may interrupt normal functioning of other organelles and leads to cellular injury. In turn, this leads to enlargement and dysfunction of the entire organ involved (eg, cardiomyopathy and muscle weakness).
# It has reported that the improper folding and trafficking of alpha-glucosidase resultinged from the genetic mutations may account for a significant number of Pomrope patients. […] We optimized this alpha-glucosidase assay in 1536-well plate format for identifying the novel small molecule inhibitors with the structures other than the sugar analogs in order to develop the new pharmacological chaperones. This assay attempted to confirm hits from the primary screening using an alternate fluor than the primary screen used.
# NCGC Assay Protocol Summary:
# This is a fluorogenic enzyme assay with resorufin-alpha-D-pyranoside as the substrate and recombinant human alpha-glucosidase as the enzyme preparation. Upon the hydrolysis of this fluorogenic substrate, the resulting product, resorufin, can be excited at 573 nm and emits at 610 nm which can be detected by a standard fluorescence plate reader. Data were normalized to the controls for basal activity (without enzyme) and 100% activity (with enzyme). The AC50 values were determined from concentration-response data modeled with the standard Hill equation.
# Assay buffer: 50 mM citric acid (titrated with potassium phosphate to pH 5.0), 0.005% Tween-20, pH 5.0. (pH 5.0 is an optimal condition for this enzyme assay)
# 1536-well assay protocol for the human alpha-glucosidase:
# (1) Add 2 ul/well of enzyme (4 nM final)
# (2) Add 23 nL compounds in DMSO solution. The final titration was 0.7 nM to 77 uM.
# (3) Add 1 ul of substrate (400 uM final)
# (4) Incubate at room temperature for 20 min.
# (5) Add 2 ul stop solution (1M NaOH and 1M Glycine mixture, pH 10)
# (6) Detect the assay plate in a ViewLux plate reader (PerkinElmer) with Ex=365 nm and Em=440nm.
# Keywords: Alpha-glucosidase, Pompe Disease, pharmacological chaperone, chaperone therapy, high throughput screening, alpha-glucosidase inhibitor, MLSMR, MLSCN, NIH Roadmap, qHTS and NCGC
SMILES,"activity change, negative = inhibition",Potency
c1csc(-c2nc(NCC3CCCO3)c3ccccc3n2)c1 (stereo not given),-0.393% [at 32.7 µM],
CCCN1CNc2c(c(=O)[nH]c(=O)n2CCc2ccc(OC)c(OC)c2)C1,,14.1 µM (active)
CCCN1CNc2c(c(=O)[nH]c(=S)n2CCc2ccc(C)cc2)C1,,11.2 µM (active)
OCCNc1nc(-c2cccs2)nc2ccccc12,0.869%,
COc1ccc(CCn2c3c(c(=O)[nH]c2=S)CN(C)CN3)cc1OC,,7.94 µM (active)
CC(=O)c1ccc(N2CCN(S(=O)(=O)c3ccc4c(c3)CCCN4C(C)=O)CC2)cc1,-15.8%,
COc1ccc(N2CCN(S(=O)(=O)c3ccc4c(c3)CC(=O)N4)CC2)cc1,,18.8 µM [inhibitor] (active)
CCCN1CNc2c(c(=O)[nH]c(=S)n2CCc2cc(C)ccc2C)C1,,3.16 µM (active)
COc1ccc(CCn2c(=S)[nH]c(=O)c3c(C)cc(C)nc32)cc1OC,7.14%,
O=C1Cc2cc(S(=O)(=O)N3CCN(c4cccc(C(F)(F)F)c4)CC3)ccc2N1,,14.9 µM [inhibitor] (active)
CCCN1CNc2c(c(=O)[nH]c(=S)n2CCc2ccc(Cl)cc2Cl)C1,,1.26 µM (active)
COc1ccc(CCn2c(=S)[nH]c(=O)c3nccnc32)cc1OC,-4.4%,
O=S(=O)(c1ccc(Cl)cc1)N1CCN(c2nc(-c3cccs3)nc3ccccc23)CC1,-7.19%,
CCCN1CNc2c(c(=O)[nH]c(=S)n2CCc2cccc(OC)c2)C1,,2.51 µM (active)
CC(=O)c1ccc(N2CCN(S(=O)(=O)c3ccc4c(c3)CCCC(=O)N4)CC2)cc1,-0.651%,
CCCN1CNc2c(c(=O)[nH]c(=S)n2CCc2ccc(OC)c(OC)c2)C1,,2 µM (active)
N#CC(=C(\N)Sc1ccccc1N)/C(C#N)=C(/N)Sc1ccccc1N,,44.7 µM (active)
CCCN1CNc2c(c(=O)[nH]c(=S)n2CCc2ccc(OC)cc2OC)C1,,2.51 µM (active)
CC(=O)c1ccc(N2CCN(S(=O)(=O)c3ccc(N4CCCC4=O)cc3)CC2)cc1,-2.38%,
COc1ccc(CCn2c3c(c(=O)[nH]c2=S)CN(c2ccccc2)CN3)cc1OC,,7.94 µM (active)

SMILES,"activity change, negative = inhibition",Potency
O=c1[nH]cc(C#Cc2ccccc2)c2ncncc12,-9.19%,
O=Cc1ccc(N2CCN(S(=O)(=O)c3ccc4c(c3)CC(=O)N4)CC2)cc1,,4.11 µM [inhibitor] (active)
N#Cc1ccc(N2CCN(S(=O)(=O)c3ccc4c(c3)CC(=O)N4)CC2)cc1,,3.26 µM [inhibitor] (active)
COc1ccc(CCn2c3c(c(=O)[nH]c2=S)CN(Cc2ccccc2)CN3)cc1OC,,1.78 µM (active)
CCCN1CNc2c(c(=O)[nH]c(=S)n2CCc2cccc(Cl)c2Cl)C1,,0.158 µM (active)
CC(=O)c1ccc(N2CCN(C(=O)c3ccc4c(c3)CC(=O)N4)CC2)cc1,-10.5%,
CCCN1CNc2c(c(=O)[nH]c(=S)n2CCc2cccc(C)c2C)C1,,1.12 µM (active)
CCCN1CNc2c(c(=O)[nH]c(=S)n2CCc2cc(C)cc(C)c2)C1,,3.16 µM (active)
COc1ccc(CCn2c3c(c(=O)[nH]c2=S)CN(C(C)C)CN3)cc1OC,,11.2 µM (active)
CC(=O)c1ccc(N2CCN(S(=O)(=O)c3cc4c(cc3Cl)NC(=O)C4)CC2)cc1,,1.63 µM [inhibitor] (active) and 5.17 µM [inhibitor] (active)
CC(=O)c1ccc(N2CCN(S(=O)(=O)c3ccc4c(c3)CC(C)N4C(C)=O)CC2)cc1 (stereo not given),-22.6%,
COc1ccc(C#Cc2cnc(Cl)c3cncnc23)cc1OC,1.22%,
CCCN1CNc2c(c(=O)[nH]c(=S)n2CCc2cccc(C)c2)C1,,7.08 µM (active)
CC(=O)N1CCN(S(=O)(=O)c2ccc3c(c2)CC(=O)N3)CC1,,14.9 µM [inhibitor] (active)
CCCN1CNc2c(c(=O)[nH]c(=S)n2CCc2ccc(C)c(C)c2)C1,,1.12 µM (active)
O=C1Cc2cc(S(=O)(=O)N3CCNCC3)ccc2N1,-15.6%,
COc1cc(NS(C)(=O)=O)ccc1Nc1c2ccccc2nc2ccccc12,14.2%,
CCCN1CNc2c(c(=O)[nH]c(=S)n2CCc2ccccc2OC)C1,,11.2 µM (active)
CCCN1CNc2c(c(=O)[nH]c(=S)n2CCc2c(Cl)cccc2Cl)C1,,1.12 µM (active)
COc1ccc(CCn2c3c(c(=O)[nH]c2=S)CN(CC(C)C)CN3)cc1OC,,0.631 µM (active)
